The record followed here is PubChem BioAssay.

In this assay the target is Neurogenic locus notch homolog protein 2 (Homo sapiens) (UniProt Q04721). As to the kind of experiment: small molecules binding Notch2 protein – biochemical, small-molecule microarray, 635 nm fluorescence, stem cell growth factors, primary screen (AID 1073). The following applies: higher = more signal.
Sequence of Neurogenic locus notch homolog protein 2 (Homo sapiens) (Q04721 whole entry, looked up): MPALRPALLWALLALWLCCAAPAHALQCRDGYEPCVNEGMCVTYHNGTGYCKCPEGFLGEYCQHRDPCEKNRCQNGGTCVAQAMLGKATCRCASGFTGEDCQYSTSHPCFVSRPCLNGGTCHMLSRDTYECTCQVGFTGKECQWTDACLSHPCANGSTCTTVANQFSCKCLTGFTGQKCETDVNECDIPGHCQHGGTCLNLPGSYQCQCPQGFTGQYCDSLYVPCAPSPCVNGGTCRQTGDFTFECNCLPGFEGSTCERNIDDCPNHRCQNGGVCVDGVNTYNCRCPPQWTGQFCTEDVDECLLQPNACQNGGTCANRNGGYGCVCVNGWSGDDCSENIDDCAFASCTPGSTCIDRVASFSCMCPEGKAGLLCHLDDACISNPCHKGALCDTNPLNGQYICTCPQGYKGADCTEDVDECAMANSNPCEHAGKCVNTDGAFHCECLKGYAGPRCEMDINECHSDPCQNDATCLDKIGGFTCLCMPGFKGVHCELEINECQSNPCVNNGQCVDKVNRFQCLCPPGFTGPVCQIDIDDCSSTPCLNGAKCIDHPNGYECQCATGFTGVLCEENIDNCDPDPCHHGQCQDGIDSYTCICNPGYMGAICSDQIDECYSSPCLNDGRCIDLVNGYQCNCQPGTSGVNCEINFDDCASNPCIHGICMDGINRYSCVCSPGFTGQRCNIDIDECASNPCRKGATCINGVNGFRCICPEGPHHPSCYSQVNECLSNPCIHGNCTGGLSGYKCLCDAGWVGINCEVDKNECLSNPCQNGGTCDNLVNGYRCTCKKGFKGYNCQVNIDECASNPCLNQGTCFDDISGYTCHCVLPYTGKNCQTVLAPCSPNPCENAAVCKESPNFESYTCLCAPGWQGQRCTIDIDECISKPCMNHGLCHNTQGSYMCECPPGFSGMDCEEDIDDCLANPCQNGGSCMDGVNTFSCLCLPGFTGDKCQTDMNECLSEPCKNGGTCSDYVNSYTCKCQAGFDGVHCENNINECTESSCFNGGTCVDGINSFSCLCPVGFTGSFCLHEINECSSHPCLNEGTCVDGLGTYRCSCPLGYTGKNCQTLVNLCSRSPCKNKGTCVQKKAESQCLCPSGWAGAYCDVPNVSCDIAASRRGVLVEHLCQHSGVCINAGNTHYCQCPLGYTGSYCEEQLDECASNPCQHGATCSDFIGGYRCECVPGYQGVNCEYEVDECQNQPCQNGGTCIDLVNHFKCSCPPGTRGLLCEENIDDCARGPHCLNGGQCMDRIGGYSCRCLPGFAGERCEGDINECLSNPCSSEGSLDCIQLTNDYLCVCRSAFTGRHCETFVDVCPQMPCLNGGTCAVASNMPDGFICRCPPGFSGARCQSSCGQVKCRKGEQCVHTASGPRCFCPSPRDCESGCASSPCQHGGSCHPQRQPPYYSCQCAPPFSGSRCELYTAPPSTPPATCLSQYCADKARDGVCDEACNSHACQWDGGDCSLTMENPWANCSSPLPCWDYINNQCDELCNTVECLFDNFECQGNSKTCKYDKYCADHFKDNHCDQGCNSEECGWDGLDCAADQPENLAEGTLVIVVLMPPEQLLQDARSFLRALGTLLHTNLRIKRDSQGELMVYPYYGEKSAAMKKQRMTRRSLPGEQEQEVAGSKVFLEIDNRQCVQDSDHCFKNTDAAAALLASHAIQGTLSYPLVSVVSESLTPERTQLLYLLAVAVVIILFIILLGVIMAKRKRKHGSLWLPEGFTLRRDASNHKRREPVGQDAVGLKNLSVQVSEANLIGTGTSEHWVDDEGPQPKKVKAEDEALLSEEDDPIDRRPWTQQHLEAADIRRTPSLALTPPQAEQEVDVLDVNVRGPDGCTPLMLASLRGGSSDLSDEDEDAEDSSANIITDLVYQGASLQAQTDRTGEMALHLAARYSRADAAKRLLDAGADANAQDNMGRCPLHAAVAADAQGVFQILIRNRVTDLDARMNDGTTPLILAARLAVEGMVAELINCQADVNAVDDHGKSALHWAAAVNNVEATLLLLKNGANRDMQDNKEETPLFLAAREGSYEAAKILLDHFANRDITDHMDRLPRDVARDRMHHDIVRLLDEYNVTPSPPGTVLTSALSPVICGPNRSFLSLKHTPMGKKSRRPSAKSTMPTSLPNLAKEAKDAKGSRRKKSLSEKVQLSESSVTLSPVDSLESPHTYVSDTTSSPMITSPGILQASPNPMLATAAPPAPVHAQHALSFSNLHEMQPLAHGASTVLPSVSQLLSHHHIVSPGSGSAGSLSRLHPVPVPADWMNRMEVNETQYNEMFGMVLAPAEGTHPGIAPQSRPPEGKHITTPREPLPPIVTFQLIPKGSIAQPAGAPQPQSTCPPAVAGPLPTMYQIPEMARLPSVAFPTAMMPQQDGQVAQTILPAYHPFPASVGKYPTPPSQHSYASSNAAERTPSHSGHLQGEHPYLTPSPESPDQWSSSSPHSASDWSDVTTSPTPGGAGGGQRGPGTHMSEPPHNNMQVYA
Molecule `C#CCCCON=C1[C@H]2CCn3c(=O)n(C)c(=O)n3[C@H]2[C@H](O)[C@@H]2O[C@H]12` gave a composite z-score of 1.05.
With `CCCCC#C[C@@H]1C=C[C@H](OC(C)=O)[C@@H](COC(C)=O)O1` the figure was 0.617; with `CO[C@@H]1COC(=O)[C@@H](C)COC(=O)[C@@H](C)NC(=O)CC=C[C@@H]1C`, 0.198; with `Cc1ccc(S(=O)(=O)OC[C@H]2CN3[C@H](c4ccc(Br)cc4)[C@@H](C)CC[C@H]3C(=O)O2)cc1`, 0.0993.
The result for `COc1ccc(COC(=O)NN=C2C[C@@H](O)[C@@H](O)[C@@H]3[C@@H]4C(=O)N(c5cccc(Oc6ccccc6)c5)C(=O)[C@@H]4CC[C@@H]23)cc1` reads -0.423; that for `O=C1C2=CC[C@H]3C(=O)N(c4cccc(Oc5ccccc5)c4)C(=O)[C@H]3[C@H]2[C@H](O)[C@@H]2O[C@H]12`, -0.139; that for `CC(CCN1CCCCc2nc(C)c(C)cc21)=NO[C@H](C)c1cn([C@H](CO)Cc2ccccc2)nn1`, -0.248.
`CO[C@@H]1COC(=O)[C@H](CCSC)NC(=O)CC=C[C@@H](C)COC(=O)CCC[C@H]1C` gave a composite z-score of -0.559.
With `CC(CCN1CCCc2nc(C)c(C)cc21)=NO[C@@H](C)c1cc(-c2c(C)cc(C)cc2C)no1` the figure was 0.121.
In turn, `CO[C@@H]1COC(=O)[C@@H](C)NC(=O)CC=C[C@@H](C)[C@H](NS(=O)(=O)c2ccc(C)cc2)COC(=O)[C@H](C)NC(=O)CC=C[C@H]1C` showed a composite z-score of -0.167.
The result for `CCN1C(=O)[C@H]2[C@H]3[C@H](O)[C@H](O)CC(=NOC[C@H]4O[C@H](c5ccccc5)C=C[C@@H]4Oc4ccc(OC)cc4)[C@@H]3CC[C@H]2C1=O` reads 0.887; that for `CCOC(=O)[C@H](CC(C)C)NC(=O)CCC1CC(OC(=O)NCc2cccc3ccccc23)CC2(CCCC(COC(=O)NCC3CCCCC3)O2)O1` (some centres undefined), 0.763.
As for `CC(C)CCN1CCc2nc(COc3ccccc3)c3c(c2C1)CO[C@@H](C)C3`, the composite z-score was -0.0065.
With `COC(=O)CC=C[C@@H](C)[C@@H](C=NO[C@H](C)c1cn([C@H](CO)Cc2ccccc2)nn1)OC` the figure was -0.0484; with `CON=C(C)CCC(=O)OC[C@H]1O[C@H](c2ccccc2)C=C[C@@H]1Oc1ccc(OC)cc1`, -0.272; with `CCOC(=O)NN=C1C[C@@H](O)[C@@H](O)[C@@H]2[C@@H]3C(=O)N(c4cccc(Oc5ccccc5)c4)C(=O)[C@@H]3CC[C@@H]12`, -0.202.
With `CCN1C(=O)[C@H]2[C@H]3[C@H](O)[C@H](O)CC(=NO[C@@H](C)c4cn([C@H](CO)Cc5ccccc5)nn4)[C@@H]3CC[C@H]2C1=O` the figure was 1.51; with `COC(=O)CC=C[C@@H](C)[C@@H]1C=C[C@H](O)[C@@H](CO)O1`, 0.432; with `C[C@@H](ON=C1[C@H]2CCn3c(=O)n(-c4ccccc4)c(=O)n3[C@H]2[C@H](O)[C@@H]2O[C@H]12)c1cn([C@@H]2COC[C@H]2O)nn1`, 0.213.
The result for `CC(CCC(=O)OC[C@H]1O[C@H](C#Cc2ccccc2)C=C[C@@H]1Oc1ccc(C)cc1)=NO[C@H](C)c1cn([C@H](CO)Cc2ccccc2)nn1` reads 0.369; that for `C#CCCCON=C1C[C@@H](O)[C@@H](O)[C@@H]2[C@@H]3C(=O)N(C(C)(C)C)C(=O)[C@@H]3CC[C@H]12`, 0.162; that for `COc1ccc(COC(=O)NN=C2C[C@@H](O)[C@@H](O)[C@@H]3[C@@H]4C(=O)N(C5CCCCC5)C(=O)[C@@H]4CC[C@H]23)cc1`, -0.961.
The molecule `COC(=O)CC=C[C@H](C)[C@@H](OCc1cccc(Br)c1)[C@@H](C)[C@H](OC)C1CCCCC1` showed a composite z-score of -0.723.
The result for `Cc1ccc(S(=O)(=O)N[C@@H]2COC(=O)[C@@H](C)COC(=O)CC=C[C@H]2C)cc1` reads 0.672.
`O=C1[C@H]2[C@H]3[C@H](O)[C@H](O)CC(=NO[C@@H]4O[C@H](CO)[C@@H](O)[C@H](O)[C@H]4O)[C@H]3CC[C@H]2C(=O)N1c1cccc(Oc2ccccc2)c1` came in with a composite z-score of 0.387.
The result for `CCC1=NOC(CCC2CC(OC(=O)NCc3cccc4c3OCO4)CC3(CCCC(COC(=O)NCCc4ccccc4OC)O3)O2)C1` (centres undefined) reads 0.608; that for `CCOC(=O)[C@H](CC(C)C)NC(=O)CCC1CC(OC(=O)NCc2cccc3ccccc23)CC2(CCCC(COC(=O)NCCOc3ccccc3)O2)O1` (some centres undefined), 1.2.
Molecule `O=c1n(Cc2cc3c(cc2Cl)OCO3)c(=O)n2n1CC[C@@H]1C(=NOCc3ccccc3)[C@H]3O[C@H]3[C@@H](O)[C@@H]12` came in with a composite z-score of 0.589.
The result for `COC(=O)[C@@H]1CC[C@H](C)[C@@H](c2ccc(C)cc2)N1C(=O)c1ccc(C=NO[C@@H](C)c2cn([C@H](CO)Cc3ccccc3)nn2)cc1` reads 1.11.
